The text below walks through data of PubChem BioAssay AID588342 (National Center for Advancing Translational Sciences (NCATS), 2011).

Structures are written as SMILES. Hit rate of the full screen: of about 360,000 compounds, about 25,000 (6.9%) were called active. A call without a number means that no potency is given here. Another 9% or so got no clear call; they are omitted. Calls follow the shape of the dose curve; as a rule, active = well fitted inhibition curve with a large enough effect; inconclusive = small, poorly fitted or top-dose-only effect; inactive = flat fitted curve, though single readings scatter. The sample as a whole holds a higher share of actives than the screen did.
Potency is read from the fitted curve at half-maximal effect.

Luciferin 4-monooxygenase (Photinus pyralis), sequence (P08659 whole entry, looked up): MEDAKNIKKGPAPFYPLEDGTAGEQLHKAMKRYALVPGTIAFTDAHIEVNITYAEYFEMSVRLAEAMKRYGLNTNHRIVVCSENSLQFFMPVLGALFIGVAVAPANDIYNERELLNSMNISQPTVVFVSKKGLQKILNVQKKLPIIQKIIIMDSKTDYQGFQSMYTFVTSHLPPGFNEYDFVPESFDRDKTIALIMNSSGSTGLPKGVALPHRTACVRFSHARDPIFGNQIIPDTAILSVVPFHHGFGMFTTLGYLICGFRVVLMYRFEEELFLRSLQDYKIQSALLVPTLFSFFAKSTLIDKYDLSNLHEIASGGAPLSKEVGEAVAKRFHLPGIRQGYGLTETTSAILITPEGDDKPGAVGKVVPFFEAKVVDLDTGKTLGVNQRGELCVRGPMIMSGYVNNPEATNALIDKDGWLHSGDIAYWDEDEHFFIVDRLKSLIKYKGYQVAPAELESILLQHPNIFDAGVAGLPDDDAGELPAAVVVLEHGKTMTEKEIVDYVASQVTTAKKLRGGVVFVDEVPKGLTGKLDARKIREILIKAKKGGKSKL

The experiment has as its target Luciferin 4-monooxygenase (Photinus pyralis) (UniProt P08659). In words: qHTS profiling assay for firefly luciferase inhibitor/activator using purifed enzyme and Km concentrations of substrates (counterscreen for miR-21 project). Also: nearly all actives have a fitted effect of over 55% in size. The settings on record: purified FLuc, luminescence inhibition; series mostly up to 57.5 µM. Put shortly:
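Purified P. pyralis luciferase, 10 nM final, with Km-level 10 uM D-luciferin and 10 uM ATP in 50 mM Tris acetate pH 7.5, 10 mM Mg acetate, 0.01% Tween-20, 0.05% BSA; 6-point qHTS titration about 60 µM downward; luminescence read.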
On the technique in general: qHTS replaces the single test concentration by a dilution series.
As to `Cc1[nH]c2ccccc2c1C(=O)C(C)Sc1nnc(C2CC2)o1` (stereo not drawn), the Potency entry is “inactive”.

On to `CC1CCCCC12NC(=O)N(CC(=O)OCC(=O)NCc1ccc(F)cc1)C2=O` (stereo not drawn), for which the Potency entry was “inactive”.

As to `O=C(Nn1cnc2ccccc2c1=O)c1ccc(F)cc1Cl`, the Potency is 13.5 µM (active).

`COc1ccc(S(=O)(=O)N2CCCCC2)cc1C(=O)NC1CCS(=O)(=O)C1` (stereo not drawn): the Potency entry is “inactive”.

As for `Cc1ccc(NC(=O)CNCc2ccccn2)cc1S(=O)(=O)N(C)C`, the Potency entry is “inactive”.

On to `CC(=O)c1ccc(S(=O)(=O)NCCC(=O)N2CCN(c3ccccn3)CC2)cc1`, for which the Potency result was “inactive”.

`COc1ccc(-c2nc3ccccc3o2)cc1NC(=O)c1cc([N+](=O)[O-])ccc1N1CCOCC1`: the Potency result was “inactive”.

Regarding `Cc1csc(NC(=S)Nc2cccc(Cl)c2)n1`, the Potency is 4.78 µM (active).

Turning to `Cc1nonc1C1CCCN1C(=O)c1cc(COc2cccc(C(F)(F)F)c2)on1` (stereo not drawn), the Potency entry is “inactive”.

As to `Cc1ccc(N(CC(=O)NCC(C)c2ccccc2)S(=O)(=O)N(C)C)cc1` (stereo not drawn), the Potency entry is “inactive”.

As to `COc1ccc(CC(=O)Nc2ccc3c(c2)CCC3)cc1S(=O)(=O)N1CCOCC1`, the Potency result was “inactive”.

In the case of `O=C(Cc1ccc(F)cc1)N/N=C/c1ccc2c(c1)OCO2`, the Potency entry was “inactive”.

As for `COc1ccccc1-c1cc(C(F)(F)F)nc(S(=O)(=O)CCCC(=O)Nc2cc(C)ccc2O)n1`, the Potency result is “inactive”.

Regarding `CC(C)Cn1c(=O)c2ccccc2n2c(-c3cccc(Cl)c3)nnc12`, the Potency result was “inactive”.

As to `CC(=O)c1ccc2c(ccc3ccccc32)c1`, the Potency was 21.3 µM (active).

In the case of `COc1ccc(N2CCN(Cc3nc4c(c(=O)[nH]c(=O)n4C)n3Cc3ccc(Cl)cc3)CC2)cc1`, the Potency result is “inactive”.

For `CCN(CC)c1ccc(C(=O)c2cnc(/N=C/N(C)C)s2)cc1`, the Potency was 16.9 µM (active).

For `COc1cc(NC(=O)Cn2c(=O)n(Cc3ccco3)c(=O)c3oc4ccccc4c32)cc(OC)c1`, the Potency result was “inactive”.

On to `COc1ccccc1N=Cc1c(O)c2ccccc2oc1=O`, for which the Potency is 1.9 µM (active).

With `COc1cccc2sc(Nc3nc(C)c(C(C)=O)s3)nc12`, the Potency was 6.75 µM (active).

As for `COc1ccc(CC2c3cc(OC)c(OC)cc3CC[N+]2(C)CCC(=O)OCCCCCOC(=O)CC[N+]2(C)CCc3cc(OC)c(OC)cc3C2Cc2ccc(OC)c(OC)c2)cc1OC` (stereo not drawn), the Potency result was “inactive”.

On to `Cc1ccn2c(=O)c(C(=O)NCCC3=CCCCC3)c(O)nc2c1`, for which the Potency entry is “inactive”.

On to `CC(C)(C)OC(=O)NCCCCCNC(=O)c1nc[nH]c1C(=O)NCc1ccccc1`, for which the Potency result is “inactive”.

For the molecule `Cc1ccccc1NC(=O)c1c(NC(=O)c2ccccc2F)sc2c1CCC(C)C2` (stereo not drawn), the Potency entry is “inactive”.

For `COc1cccc2c(N/N=C/c3ccco3)cc(C)nc12`, the Potency result is “inactive”.

Turning to `O=C(CCc1ccccc1)NCc1ccc2c(c1)CCN2C(=O)c1ccccc1`, the Potency result was “inactive”.

Turning to `COc1cc(Cl)c(C)cc1NC(=O)COC(=O)c1cc(SC)ccc1Cl`, the Potency result is “inactive”.

As to `CCCCOc1ccc(CNC(=O)c2ccc3c(c2)N(C)C(=O)C2CCCCN32)cc1` (stereo not drawn), the Potency entry was “inactive”.

For the molecule `CCOc1ccc(NC(=O)CCC(=O)N/N=C/c2ccc([N+](=O)[O-])s2)cc1`, the Potency result is “inactive”.

For the molecule `O=C(C1CCC1)N1CCN(S(=O)(=O)c2ccc([N+](=O)[O-])cc2)CC1`, the Potency result is “inactive”.

Turning to `CC(C)c1ccc(NC(=O)Cn2c3ncccc3c(=O)n2-c2ccccc2)cc1`, the Potency result is “inactive”.

In the case of `CCOc1ccc(-n2c(SCC(=O)NCc3ccccc3)nc3n[nH]c(C)c3c2=N)cc1`, the Potency entry is “inactive”.

As to `COc1ccc(/C=C2\N=C3CCCN3C2=O)cc1`, the Potency was 15.1 µM (active).

Consider `COc1cc2[nH]c(=O)n(Cc3ccc(C(=O)NCc4ccc(C)cc4)cc3)c(=O)c2cc1OC`, for which the Potency entry is “inactive”.

With `COc1cccc(CNC(=O)c2ccc3c(c2)N(Cc2ccc(C(F)(F)F)cc2)C(=O)c2ccccc2S3)c1OC`, the Potency result was “inactive”.

Consider `Cc1ccc(CNC(=O)CCC(=O)N2Cc3ccccc3Oc3ncccc32)cc1`, for which the Potency entry is “inactive”.

`O=C(Cn1nnc(-c2ccccc2)n1)NC(=O)NC1CCCC1`: the Potency entry is “inactive”.

Consider `Cc1cc(Cl)ccc1C(=O)C1CCCN(C(=O)c2nonc2C)C1` (stereo not drawn), for which the Potency entry was “inactive”.

With `CC(=O)NC(CC(=O)Nc1cccc(S(=O)(=O)N2CCCC2)c1)c1ccccc1` (stereo not drawn), the Potency result is “inactive”.

As for `COc1cccc(NC(=O)c2ccc3nc(CCc4ccccc4)oc3c2)c1`, the Potency was 23.9 µM (active).

For `CCS(=O)(=O)N1CCC(n2c(C)nc3cccnc32)CC1`, the Potency entry was “inactive”.

`NS(=O)(=O)c1ccc(CCNS(=O)(=O)c2cccc3cccnc23)cc1`: the Potency entry is “inactive”.

As to `COc1ccc(CNC(=O)COCc2cc(-c3cccs3)on2)cc1OC`, the Potency result was “inactive”.

With `Cc1ccc2sc(NNC(=O)c3ccc4c(c3)OCCO4)nc2c1C`, the Potency result was “inactive”.

With `CCOC(=O)c1c(NC(=O)/C(C#N)=C/c2ccccc2)sc2c1CCC2`, the Potency entry is “inactive”.

For `O=C(Nc1cccc(O)c1)c1ccc(C(=O)c2ccccc2)o1`, the Potency was 6.75 µM (active).

As for `CN(C)c1ccnc(Nc2ccc(F)cc2)c1C#N`, the Potency result is “inactive”.

Turning to `COc1ccc(C2CC(=O)N(Cc3ccccc3C)c3c2c(C)nn3-c2nc(C)cc(C)n2)c(OC)c1` (stereo not drawn), the Potency result was “inactive”.

On to `COc1ccc(C(=O)Nc2nonc2-c2ccc(OC)c(OC)c2)cc1Cl`, for which the Potency entry was “inactive”.

For the molecule `Cc1nnc(SCC(=O)NCCOc2ccc(Cl)cc2)n1-c1ccccc1`, the Potency result was “inactive”.

`O=C(C1Cc2ccccc2CN1C(=O)c1ccco1)N1CCN(c2ccccc2)CC1` (stereo not drawn): the Potency result is “inactive”.

With `Cc1cc(O)c(C(c2ccccc2)N2CCN(c3ccccc3F)CC2)c(=O)n1Cc1ccco1` (stereo not drawn), the Potency result was “inactive”.

`C=CCn1c(C)cc(C2=NNC(=NCC)SC2)c1C`: the Potency was 0.151 µM (active).

As for `C/C(=N\Nc1nc2ccccc2[nH]1)c1cccs1`, the Potency is 2.69 µM (active).

Turning to `CCc1nc2sc3c(Cl)ncnc3c2c2c1CCCC2`, the Potency entry was “inactive”.

`CC(C)CN(C(=O)c1ccc2c(c1)OCO2)C1CCS(=O)(=O)C1` (stereo not drawn): the Potency entry was “inactive”.

In the case of `O=C(Nc1cccc(-c2nc3ccccc3o2)c1)c1cccc(Br)c1`, the Potency result is “inactive”.

Take `COc1ccc(NC(=S)N2CCCC(CO)C2)c(OC)c1` (stereo not drawn): the Potency entry is “inactive”.
